The structures appear in SMILES notation. Several values for one entry are separate records, joined by “and”; a condition that tells them apart may be missing. Equal entries are not always repeated. About 83,000 compounds went through this panel and 20% of them were active in at least one assay; those are over-represented in the sample as a whole.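 Single-dose data. Exposure time 48 hours. Values below 10 considered active.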 Unmarked numbers belong to inactive results. Activity calls are given as the source filed them.

The test system of the test is HL-60(TB) leukemia. Nature of the test: NCI-60 one-dose screen, 48 h (100 = growth as untreated, 0 = no growth, -100 = all killed). Conditions: 10 µM unless noted.
For the compound `COc1ccc2c(c1)C(=O)/C(=C/c1cccc(OCC(=O)Nc3nc(C)c(C)s3)c1)O2`, the growth was -79.3% (active).
In the case of `CCN(CC)CCCCCCNc1cc(OC)cc2cccnc12`, the growth is -57.3% (active).
Next, `C=C1C(=O)O[C@H]2[C@H]1CC/C(COC(=O)CCC(=O)NCCOCCOCC(=O)Nc1ccc(OC)c(C(N)=O)c1O)=C\CC[C@@]1(C)O[C@@H]21`: 65.3%; `O=S(=O)(NCCCNc1nccc(-c2c(-c3cccc(O)c3)nc3occn23)n1)c1ccc(F)cc1`: 72.3%; `O=C(c1ccccc1)C1CCC1`: 88.2%.
Turning to `Cc1n(Cc2ccc3ccccc3n2)cc[n+]1Cc1ccc2ccccc2c1`, the growth is -32.9% (active).
Under `Cc1noc(C)c1C(=O)OCc1coc2ccccc2c1=O` stands 12.4%; under `CC1=C(C)C[C@]2(C(=O)O[C@H]3CCCC[C@@H]32)[S@](=O)C1`, 98.1%.
As to `COC(=O)c1ccc2[nH]c(O)c(C(=Nc3ccc(N(C)C(=O)CN4CCN(C)CC4)cc3)c3ccc4c(c3)OCO4)c2c1`, the growth is -34.9% (active).
`Cn1c(-c2c(N)n(CCCN3CCOCC3)c3nc(C#N)c(C#N)nc23)nc2ccccc21`: the growth is -82.3% (active).
In the case of `O=c1c(N=Nc2nccs2)c(-c2ccccc2)[nH]n1-c1nc(-c2ccccc2)cs1`, the growth was 15.8%.
Next, `C[C@@H](O)[C@H]1C(=O)N2C(C(=O)O)=C(SCCN=CN)C[C@H]12`: 19.1%; `O=C(N/N=C1\c2ccccc2-c2cccc(C(=O)O)c21)c1ccc(O)cc1`: 103%; `C1CN(SSN2CCOCC2)CCO1`: 35.6% [100 µM].
Under `O=C(Nc1ccncc1)C(=O)c1cn(S(=O)(=O)c2ccc(Br)cc2)c2ccccc12` stands 15.3%; under `CCC(C)(O)c1ccc(C)cc1` (stereo not given), 97.3%.
Regarding `CN(C)C1CCN(C(=O)c2ccc(NC(=O)Nc3ccc(-c4nc(N5CCOCC5)nc(N5CCOCC5)n4)cc3)cc2)CC1`, the growth is 1.8% [2.5 µM] (active).
Under `O=C1c2cc3c(cc2-c2c1c1cc(Cl)c(Cl)cc1c(=O)n2C[C@H](O)CO)OCO3` stands -22.6% (active); under `CCN(CC)CC(C)(C)C(=O)/C=C/c1ccc(Cl)c(Cl)c1`, -10.2% (active); under `CN(C)c1ccc(C(Cc2ccc3ccccc3n2)Cc2ccc3ccccc3n2)cc1`, 16% and 73.5%.
For the compound `O=C(Cc1ccccc1)NC(c1ccc(Cl)cc1)c1c(O)ccc2ccccc12` (stereo not given), the growth is 7.2% (active).
Next, `CCCCN[C@H]1CC[C@@]2(C)[C@@H](CC[C@@]3(C)[C@H]2[C@H](O)C[C@H]2/C(=C(\CCC=C(C)C)C(=O)OC)[C@@H](OC(C)=O)C[C@@]23C)[C@@H]1C`: 0.474% (active).
For `CCOc1ccc2sc(NS(=O)(=O)c3ccc(N)cc3)nc2c1`, the growth was 94.7%.
With `CC(=O)Nc1ccc(S(=O)(=O)Nc2cccc(-c3nc(-c4ccc(NC(=O)c5cccnc5)cc4Cl)no3)c2)cc1`, the growth was 24%.
Under `COc1cc(/C=N/NC(=O)Cn2c(-c3ccc(C)o3)nc3ccccc32)ccc1OCc1ccccc1` stands 87.4%; under `CC1=CC[C@@H]2C(C)(C)C(=O)CC[C@@]2(C)[C@@H]1COc1ccc2ccc(=O)oc2c1`, 85.9%; under `Nc1nc2c(nnn2Cc2ccc(Cl)c(Cl)c2)c(=O)[nH]1`, 95%.
Under `Cc1cc(OI)c(C(C)C)cc1-c1cc(C(C)C)c(OI)cc1C` stands 106%; under `CCCCCCCCn1ccc2cc(NC(=O)CN3CCN(c4nc(C)cc(Cl)n4)CC3)ccc21`, 91.1%.
Next, `CC1CN(Cc2ccco2)C(=S)N(c2ccccc2)C1=O` (stereo not given): 61.3%; `O=S(=O)(NCCNc1cc(-c2cn(-c3ccccc3)nc2-c2cccc(O)c2)ccn1)c1ccc(Br)cc1`: 11.1%; `COc1ccc(-c2nc(NN)c3c(C)nn(-c4ccc(F)cc4)c3n2)cc1`: 0.613% (active).
In the case of `Cn1ccc(Cc2cnc(N)s2)n1`, the growth is 94.2%.
Next, `CCN(C)CCCOc1ccc(/C(=C(\C)Cc2cccc(OC)c2)c2ccc(OC(C)=O)cc2)cc1`: 100%.
As for `Oc1c(C(c2ccc(F)cc2)N2CCCCC2)ccc2cncnc12` (stereo not given), the growth is -29.3% (active).
For the compound `Nc1ccc(N=Nc2ccc(S(=O)(=O)O)cc2)cc1S(=O)(=O)O`, the growth is 98.5% and 146%.
Next, `CCNC(=O)CCCCC(=O)c1c(C)[nH]c(/C=C2\N=C(c3ccc[nH]3)C=C2OC)c1C`: 66.9%.
With `CCCCCCCCC(C)OC(=O)c1nn(C(C)=O)c2ccccc12` (stereo not given), the growth was 99.5%.
Under `O=C1Nc2cc(Cl)ccc2/C1=C/c1ccc(N2CCOCC2)s1` stands 93.4%; under `CC(=O)N1N=C(c2ccc(Cl)cc2)CC1c1cn(-c2ccccc2)nc1-c1ccc([N+](=O)[O-])cc1` (stereo not given), 121%.
